# Paper PMC5540273 (PLoS ONE, 2017)
# Assays:
# Details in all cases: concentration: 1 μM, replicates: in singlicate; n = 1
# ERK1 = system: T1, ERK1
# T1 construct: gene MAPK3
# ERK2 = system: T2, ERK2
# T2 construct: gene MAPK1
# ERK3 = system: T3, ERK3
# T3 construct: gene MAPK6
# ERK4 = system: T4, ERK4
# T4 construct: gene MAPK4
# ERK5 = system: T5, ERK5
# T5 construct: gene MAPK7
# ERK8 = system: T6, ERK8
# T6 construct: gene MAPK15
# ERN1 = system: ERN1
# FAK = system: T7, FAK
# T7 construct: gene PTK2
# FER = system: FER
# FES = system: FES
# FGFR1 = system: FGFR1
# FGFR2 = system: FGFR2
# FGFR3 = system: FGFR3
# FGFR4 = system: FGFR4
# FGR = system: FGR
# FLT1 = system: FLT1
# FLT3-autoinhibited = system: FLT3-autoinhibited
# FLT3 = system: FLT3
# FLT4 = system: FLT4
# FRK = system: FRK
# 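Also: KINOMEscan kinase panel screen.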
smiles,measurement,setting,value
Cc1ccc(NC(=O)c2ccnc(N3CCCCC3)c2)cc1-c1ccc(C(=O)NCC2CC2)cc1 [GW775610],%Inh,ERK1,37%
same,%Inh,ERK2,9%
same,%Inh,ERK3,0%
same,%Inh,ERK4,21%
same,%Inh,ERK5,6%
same,%Inh,ERK8,0%
same,%Inh,ERN1,70%
same,%Inh,FAK,0%
same,%Inh,FER,4%
same,%Inh,FES,4%
same,%Inh,FGFR1,4%
same,%Inh,FGFR2,10%
same,%Inh,FGFR3,2%
same,%Inh,FGFR4,0%
same,%Inh,FGR,0%
same,%Inh,FLT1,36%
same,%Inh,FLT3-autoinhibited,6%
same,%Inh,FLT3,72%
same,%Inh,FLT4,0%
same,%Inh,FRK,32%
N#Cc1cnc2cc(-c3cnc(CNCCN4CCOCC4)s3)ccc2c1Nc1ccc(Oc2ccccc2)cc1 [GW664114],%Inh,ERK1,0%
same,%Inh,ERK2,0%
same,%Inh,ERK3,0%
same,%Inh,ERK4,48%
same,%Inh,ERK5,0%
same,%Inh,ERK8,0%
same,%Inh,ERN1,21%
same,%Inh,FAK,0%
same,%Inh,FER,82%
same,%Inh,FES,94.9%
same,%Inh,FGFR1,0%
same,%Inh,FGFR2,0%
same,%Inh,FGFR3,2%
same,%Inh,FGFR4,0%
same,%Inh,FGR,96.7%
same,%Inh,FLT1,53%
same,%Inh,FLT3-autoinhibited,7%
same,%Inh,FLT3,70%
same,%Inh,FLT4,22%
same,%Inh,FRK,17%
Cc1ccc(C)c(NC(=O)Nc2ccc(C)c(-c3ccc(C(=O)Nc4ccncc4)cc3)c2)c1 [GSK1398473],%Inh,ERK1,0%
same,%Inh,ERK2,16%
same,%Inh,ERK3,9%
same,%Inh,ERK4,28%
same,%Inh,ERK5,0%
same,%Inh,ERK8,0%
same,%Inh,ERN1,0%
same,%Inh,FAK,0%
same,%Inh,FER,13%
same,%Inh,FES,0%
same,%Inh,FGFR1,0%
same,%Inh,FGFR2,0%
same,%Inh,FGFR3,10%
same,%Inh,FGFR4,3%
same,%Inh,FGR,16%
same,%Inh,FLT1,48%
same,%Inh,FLT3-autoinhibited,0%
same,%Inh,FLT3,91.8%
same,%Inh,FLT4,39%
same,%Inh,FRK,50%
O=C(O)C(F)(F)F.O=c1[nH]ccc2nc(N[C@@H]3CCNC3)nc(Nc3ccc4c(c3)S(=O)(=O)CC4)c12 [GSK2181306],%Inh,ERK1,55%
same,%Inh,ERK2,61%
same,%Inh,ERK3,78%
same,%Inh,ERK4,28%
same,%Inh,ERK5,17%
same,%Inh,ERK8,5%
same,%Inh,ERN1,39%
same,%Inh,FAK,84%
same,%Inh,FER,75%
same,%Inh,FES,16%
same,%Inh,FGFR1,4%
same,%Inh,FGFR2,33%
same,%Inh,FGFR3,21%
same,%Inh,FGFR4,0%
same,%Inh,FGR,45%
same,%Inh,FLT1,32%
same,%Inh,FLT3-autoinhibited,79%
same,%Inh,FLT3,61%
same,%Inh,FLT4,42%
same,%Inh,FRK,26%
COc1ccc(C2=C(Nc3cccc(O)c3)C(=O)NC2=O)cc1 [SB-390766],%Inh,ERK1,0%
same,%Inh,ERK2,0%
same,%Inh,ERK3,6%
same,%Inh,ERK4,22%
same,%Inh,ERK5,100%
same,%Inh,ERK8,15%
same,%Inh,ERN1,20%
same,%Inh,FAK,98.1%
same,%Inh,FER,0%
same,%Inh,FES,0%
same,%Inh,FGFR1,0%
same,%Inh,FGFR2,0%
same,%Inh,FGFR3,0%
same,%Inh,FGFR4,27%
same,%Inh,FGR,0%
same,%Inh,FLT1,5%
same,%Inh,FLT3-autoinhibited,0%
same,%Inh,FLT3,0%
same,%Inh,FLT4,35%
same,%Inh,FRK,11%
Fc1cc(Cl)ccc1Nc1ccnc2cc(-c3ccc(CN4CCOCC4)o3)ccc12 [GW560109],%Inh,ERK1,12%
same,%Inh,ERK2,0%
same,%Inh,ERK3,0%
same,%Inh,ERK4,0%
same,%Inh,ERK5,0%
same,%Inh,ERK8,19%
same,%Inh,ERN1,16%
same,%Inh,FAK,0%
same,%Inh,FER,6%
same,%Inh,FES,0%
same,%Inh,FGFR1,40%
same,%Inh,FGFR2,33%
same,%Inh,FGFR3,26%
same,%Inh,FGFR4,30%
same,%Inh,FGR,91.2%
same,%Inh,FLT1,86%
same,%Inh,FLT3-autoinhibited,6%
same,%Inh,FLT3,53%
same,%Inh,FLT4,88%
same,%Inh,FRK,86%
Cc1cccc(Nc2nc(N[C@H]3CCCC[C@H]3N)ncc2C(N)=O)c1.Cl [GSK986310],%Inh,ERK1,8%
same,%Inh,ERK2,27%
same,%Inh,ERK3,27%
same,%Inh,ERK4,49%
same,%Inh,ERK5,0%
same,%Inh,ERK8,0%
same,%Inh,ERN1,2%
same,%Inh,FAK,12%
same,%Inh,FER,84%
same,%Inh,FES,0%
same,%Inh,FGFR1,24%
same,%Inh,FGFR2,4%
same,%Inh,FGFR3,3%
same,%Inh,FGFR4,15%
same,%Inh,FGR,56%
same,%Inh,FLT1,43%
same,%Inh,FLT3-autoinhibited,1%
same,%Inh,FLT3,23%
same,%Inh,FLT4,24%
same,%Inh,FRK,19%
O=C(Nc1n[nH]c2nc(-c3ccccc3O)ccc12)C1CC1 [SB-711880],%Inh,ERK1,0%
same,%Inh,ERK2,0%
same,%Inh,ERK3,0%
same,%Inh,ERK4,0%
same,%Inh,ERK5,0%
same,%Inh,ERK8,82%
same,%Inh,ERN1,0%
same,%Inh,FAK,0%
same,%Inh,FER,0%
same,%Inh,FES,0%
same,%Inh,FGFR1,31%
same,%Inh,FGFR2,0%
same,%Inh,FGFR3,0%
same,%Inh,FGFR4,3%
same,%Inh,FGR,0%
same,%Inh,FLT1,3%
same,%Inh,FLT3-autoinhibited,0%
same,%Inh,FLT3,28%
same,%Inh,FLT4,0%
same,%Inh,FRK,0%
Cc1ccc(-c2ccc3occ(-c4ccc(S(C)=O)cc4)c3c2)nn1 (centres unmarked),%Inh,ERK1,0%
same,%Inh,ERK2,7%
same,%Inh,ERK3,0%
same,%Inh,ERK4,0%
same,%Inh,ERK5,0%
same,%Inh,ERK8,1%
same,%Inh,ERN1,1%
same,%Inh,FAK,0%
same,%Inh,FER,0%
same,%Inh,FES,5%
same,%Inh,FGFR1,0%
same,%Inh,FGFR2,2%
same,%Inh,FGFR3,4%
same,%Inh,FGFR4,0%
same,%Inh,FGR,15%
same,%Inh,FLT1,0%
same,%Inh,FLT3-autoinhibited,0%
same,%Inh,FLT3,0%
same,%Inh,FLT4,0%
same,%Inh,FRK,0%
CCOc1nccc(-c2c(-c3ccc(F)cc3)ncn2C2CCNCC2)n1 [SB-249175],%Inh,ERK1,0%
same,%Inh,ERK2,0%
same,%Inh,ERK3,26%
same,%Inh,ERK4,13%
same,%Inh,ERK5,12%
same,%Inh,ERK8,2%
same,%Inh,ERN1,1%
same,%Inh,FAK,0%
same,%Inh,FER,9%
same,%Inh,FES,0%
same,%Inh,FGFR1,25%
same,%Inh,FGFR2,3%
same,%Inh,FGFR3,11%
same,%Inh,FGFR4,4%
same,%Inh,FGR,0%
same,%Inh,FLT1,18%
same,%Inh,FLT3-autoinhibited,18%
same,%Inh,FLT3,39%
same,%Inh,FLT4,2%
same,%Inh,FRK,6%
